# PubChem BioAssay
# System: not listed separately
# Test: probe aLAP1 signal on lysate-treated microarray – cell lysate, small-molecule microarray, COS7 lysate, primary screen (AID 1124);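 note: lysate comes from COS7 cells expressing LAP1 and is applied at 0.3 µg/mL; score merges spot fluorescence near 667 nm with signal-to-noise over triplicate slides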
# Details: probe aLAP1, fluorescence, higher = more signal
row,Compound,composite z-score
1,COc1cc(NN2C(C(O)c3ccc(I)cc3)C=CC3C(=O)N(c4ccccc4)C(=O)C32)cc(OC)c1OC (stereo not drawn),0.0865
2,Cc1ccc([C@H]2C(C(=O)O)=C[C@@H](C(C)(C)C)N2S(=O)(=O)c2ccc(C)cc2)cc1,0.868
3,CC(C)OC(=O)CC(=O)CC(O)c1ccc([N+](=O)[O-])cc1 (stereo not drawn),0.447
4,NC(=O)N1C(=O)C2C(C1=O)C1C=C(CCCO)C2C(C2CC2)N1Cc1cccc(OC(F)(F)F)c1 (stereo not drawn),-0.0171
5,CC(CO)N1C(=O)[C@@H]2[C@H]3C(=O)OCC=C[C@H]3OC23C=CCN(c2ccc(Cl)cc2)C(=O)[C@@H]13 (stereo partly drawn),-0.191
6,NC(=O)[C@@H]1[C@H]2C(=O)O[C@H](c3ccccc3)[C@H](c3ccccc3)N2[C@H](c2ccc(OCCO)cc2)[C@@]12C(=O)Nc1ccc(C#CCCO)cc12,0.959
7,CCOC(=O)C[C@H]1[C@H](OC(=O)c2ccc(C(=O)c3ccccc3)cc2)[C@@H](NC(=O)CC(C)C)c2cc(OCCCO)ccc2N1C(=O)Cc1ccc(OC)cc1,0.563
8,COCCCNC(=O)[C@@]1(c2ccc([N+](=O)[O-])cc2)CC(=O)N(CC23CC4CC(CC(C4)C2)C3)[C@@H]1c1ccc(CO)cc1I,0.159
9,C=C(/C(=C/C[C@@H](OC(C)=O)c1ccc(CO)o1)c1cc(C(=O)OC)ccc1OC)C(C)C,0.0806

# System: Sam68 (KHDRBS1)
# Test: compounds binding KHDRBS1 protein – biochemical, small-molecule microarray, 635 nm fluorescence, primary screen (AID 1125);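 note: score merges 667 nm channel intensity with signal to noise over triplicate slides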
# Details: higher = more signal
row,Compound,composite z-score
1,Cc1nc2cc(Br)ccc2c(=O)n1Cc1cccc(O)c1,0.968
2,C=C[C@@H](C)[C@H](O)c1ccc(OCCO)cc1,-0.885
3,C=CCN1C(=O)[C@]2(O[C@H](CCO)[C@@H]([Si](C)(C)c3ccc(OC)cc3)[C@@H]2C)c2cc(NC(=O)c3ccc(OC)cc3)ccc21,1.04
4,CCOC(=O)C[C@H]1[C@H](OC(=O)c2cc3ccccc3oc2=O)[C@@H](NC(=O)c2ccc3ccccc3c2)c2cc(OCCCO)ccc2N1C(=O)Cc1ccc(OC)cc1,0.692
5,COc1ccc(C#Cc2ccc3c(c2)[C@]2(C(=O)N3)[C@H](c3ccc(OCCO)cc3)N3[C@H](c4ccccc4)[C@H](c4ccccc4)OC(=O)[C@H]3[C@@H]2C(=O)N2CCc3cc(OC)c(OC)cc3C2)cc1,1.12
6,COC(=O)c1c2oc(c1C(=O)OC)C(=O)N1CCC[C@H]1Cn1nncc1CN(Cc1ccccc1)C(=O)N[C@H](CO)CC2,0.626
7,COC(=O)C(CC#Cc1ccc2c(c1)[C@]1(C(=O)N2)[C@H](c2ccc(O)cc2)N2[C@H](c3ccccc3)[C@H](c3ccccc3)OC(=O)[C@H]2[C@@H]1C(=O)N1CCCCCCC1)C(=O)OC,1.29
8,C=C[C@H](C)[C@H](OC(=O)Nc1ccc(OC)cc1)c1ccc(OCCO)cc1,-0.321
9,[N-]=[N+]=NC[C@H](Cc1ccccc1)NC(=O)c1ccccc1,-0.258
10,COc1ccc([Si](C)(C)[C@H]2[C@H](CC(=O)N3Cc4ccccc4C[C@H]3CO)O[C@@]3(C(=O)N(Cc4ccc(N5C(=O)c6cccc7cccc5c67)cc4)c4ccccc43)[C@@H]2C)cc1,1.3
11,COc1ccc([Si](C)(C)[C@H]2[C@H](CC(=O)N3CCC[C@H]3CO)O[C@@]3(C(=O)N(Cc4ccc(N5CCC5=O)cc4)c4ccccc43)[C@@H]2C)cc1,1.3
12,C=CCNC(=O)[C@H]1[C@@H]2C(=O)O[C@@H](c3ccccc3)[C@@H](c3ccccc3)N2[C@@H](c2ccc(OCCO)cc2)[C@]12C(=O)Nc1ccc(C#CCNC(N)=O)cc12,1.18
13,C=CCC(OC(C)=O)[C@@H]1[C@@H](N(Cc2cccc3ccccc23)C(=O)Cc2ccc(F)cc2)c2cc(OCCCO)ccc2N1C(=O)c1ccc(-c2ccccc2)cc1 (stereo partly drawn),-0.738
14,CC1CC/C=C\[C@H]2OC34C=CCN(CCN5CCOCC5)C(=O)[C@H]3N(C(C)CO)C(=O)[C@@H]4C2C(=O)O1 (stereo partly drawn),0.19
15,C=CCN1C(=O)[C@]2(O[C@H](CCO)[C@@H]([Si](C)(C)c3ccc(OC)cc3)[C@@H]2C)c2cc(N3C(=O)COc4ccccc43)ccc21,0.804
16,CN(C)C(=O)[C@]1(CCS(=O)(=O)c2ccccc2)N=C(c2ccc(OCCCO)cc2)O[C@@H]1c1ccccc1,1.3
17,Cc1ccccc1C(O)C1C=CC2C(=O)NC(=O)C2N1Nc1ccc(Cl)cc1Cl (stereo not drawn),0.965
18,O=C1c2ccccc2[C@](Cc2ccccc2I)(C(=O)NC2CC2)[C@H](c2ccc(CO)cc2)N1Cc1ccccc1C(F)(F)F,0.456
19,Cc1ccc(C(C)CC(O)C2C=CC3C(=O)N(c4ccccc4)C(=O)C3N2Nc2ccc(C#N)cc2)o1 (stereo not drawn),1.29
